Laboratory results from PubChem BioAssay AID1159580 (chemical genetic matrix, 2015).
Where “and” joins values, the source holds several entries; their conditions need not be identical. Equal values may be shown once. In all, about 5,500 compounds went through this assay and about 2,000 (36%) were called active. Roughly 18% stayed inconclusive and do not appear here. Some of the results follow. Values without a mark were called inactive. Cut-off read from the data, not from the text of the source: active = normalized growth mostly below about 0.91 (no sharp cut-off); inconclusive = no clear call, values can overlap the other calls; inactive = mostly above about 0.92.

Assay: chemical genetic growth profiling, strain panel (AID 1159580);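 note: tested at 20 µM; growth read once vehicle control cultures reached saturation at 30 °C; 1 = growth at the plate median or of vehicle wells; lower values mean less growth of the strain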
Conditions: growth OD

SMILES: COc1ccc(-c2coc3cc(O)cc(O)c3c2=O)cc1
- normalized growth (S. cerevisiae deletion strains, locus YAL013W, strain DEP1, active compounds read low): 0.497 (active)
- normalized growth (S. cerevisiae deletion strains, locus YBR021W, strain FUR4, active compounds read low): 0.988
- normalized growth (S. cerevisiae deletion strains, locus YBR229C, strain ROT2, active compounds read low): 0.77 (active)
- normalized growth (S. cerevisiae deletion strains, locus YCL029C, strain bik1, active compounds read low): 0.496 (active)
- normalized growth (S. cerevisiae deletion strains, locus YDL035C, strain GPR1, active compounds read low): 0.241 (active)
- normalized growth (S. cerevisiae deletion strains, locus YDL074C, strain BRE1, active compounds read low): 0.261 (active)
- normalized growth (S. cerevisiae deletion strains, locus YDL101C, strain DUN1, active compounds read low): 0.358 (active)
- normalized growth (S. cerevisiae deletion strains, locus YDL134C, strain PPH21, active compounds read low): 0.295 (active)
- normalized growth (S. cerevisiae deletion strains, locus YDL185W, strain tfp1, active compounds read low): 0.899 (active)
- normalized growth (S. cerevisiae deletion strains, locus YDL192W, strain arf1, active compounds read low): 0.28 (active)
- normalized growth (S. cerevisiae deletion strains, locus YDR101C, strain arx1, active compounds read low): 0.504 (active)
- normalized growth (S. cerevisiae deletion strains, locus YDR150W, strain NUM1, active compounds read low): 0.323 (active)
- normalized growth (S. cerevisiae deletion strains, locus YDR162C, strain NBP2, active compounds read low): 0.12 (active)
- normalized growth (S. cerevisiae deletion strains, locus YDR318W, strain mcm21, active compounds read low): 0.265 (active)
- normalized growth (S. cerevisiae deletion strains, locus YDR388W, active compounds read low): 0.286 (active)
- normalized growth (S. cerevisiae deletion strains, locus YDR502C, strain sam2, active compounds read low): 0.287 (active)
- normalized growth (S. cerevisiae deletion strains, locus YEL061C, strain CIN8, active compounds read low): 0.206 (active)
- normalized growth (S. cerevisiae deletion strains, locus YER110C, active compounds read low): 0.539 (active)
- normalized growth (S. cerevisiae deletion strains, locus YER155C, strain BEM2, active compounds read low): 0.199 (active)
- normalized growth (S. cerevisiae deletion strains, locus YER167W, strain BCK2, active compounds read low): 0.178 (active)
- normalized growth (S. cerevisiae deletion strains, locus YGL078C, strain dbp3, active compounds read low): 0.649 (active)
- normalized growth (S. cerevisiae deletion strains, locus YGL086W, strain mad1, active compounds read low): 0.258 (active)
- normalized growth (S. cerevisiae deletion strains, locus YGL248W, strain PDE1, active compounds read low): 0.286 (active)
- normalized growth (S. cerevisiae deletion strains, locus YGR078C, strain PAC10, active compounds read low): 0.227 (active)
- normalized growth (S. cerevisiae deletion strains, locus YGR135W, strain pre9, active compounds read low): 0.314 (active)
- normalized growth (S. cerevisiae deletion strains, locus YGR229C, strain SMI1, active compounds read low): 0.196 (active)
- normalized growth (S. cerevisiae deletion strains, locus YGR252W, strain gcn5, active compounds read low): 0.507 (active)
- normalized growth (S. cerevisiae deletion strains, locus YHR030C, strain SLT2, active compounds read low): 0.248 (active) and 0.299 (active)
- normalized growth (S. cerevisiae deletion strains, locus YHR079C, strain IRE1 (second series), active compounds read low): 0.526 (active)
- normalized growth (S. cerevisiae deletion strains, locus YHR079C, strain IRE1, active compounds read low): 0.293 (active)
- normalized growth (S. cerevisiae deletion strains, locus YHR094C, strain hxt1, active compounds read low): 0.627 (active)
- normalized growth (S. cerevisiae deletion strains, locus YHR129C, strain ARP1, active compounds read low): 0.363 (active)
- normalized growth (S. cerevisiae deletion strains, locus YHR200W, strain rpn10, active compounds read low): 0.513 (active)
- normalized growth (S. cerevisiae deletion strains, locus YIL066C, strain RNR3, active compounds read low): 0.361 (active)
- normalized growth (S. cerevisiae deletion strains, locus YIL073C, strain SPO22, active compounds read low): 0.532 (active)
- normalized growth (S. cerevisiae deletion strains, locus YIL125W, strain kgd1, active compounds read low): 0.697 (active)
- normalized growth (S. cerevisiae deletion strains, locus YIR030C, strain dcg1, active compounds read low): 0.465 (active)
- normalized growth (S. cerevisiae deletion strains, locus YJL095W, strain BCK1, active compounds read low): 0.172 (active) and 0.287 (active)
- normalized growth (S. cerevisiae deletion strains, locus YJL134W, strain LCB3, active compounds read low): 0.7 (active)
- normalized growth (S. cerevisiae deletion strains, locus YJL168C, strain set2, active compounds read low): 0.888 (active)
- normalized growth (S. cerevisiae deletion strains, locus YJL187C, strain SWE1 (second series), active compounds read low): 0.353 (active)
- normalized growth (S. cerevisiae deletion strains, locus YJR043C, strain POL32, active compounds read low): 0.374 (active)
- normalized growth (S. cerevisiae deletion strains, locus YJR066W, strain TOR1, active compounds read low): 0.16 (active)
- normalized growth (S. cerevisiae deletion strains, locus YJR075W, strain HOC1, active compounds read low): 0.179 (active)
- normalized growth (S. cerevisiae deletion strains, locus YKL009W, strain mrt4, active compounds read low): 0.484 (active)
- normalized growth (S. cerevisiae deletion strains, locus YKL068W, active compounds read low): 0.964
- normalized growth (S. cerevisiae deletion strains, locus YKL085W, strain MDH1 (second series), active compounds read low): 0.604 (active)
- normalized growth (S. cerevisiae deletion strains, locus YKL085W, strain MDH1, active compounds read low): 0.604 (active)
- normalized growth (S. cerevisiae deletion strains, locus YKL190W, strain CNB1, active compounds read low): 0.223 (active)
- normalized growth (S. cerevisiae deletion strains, locus YKR001C, strain vps1, active compounds read low): 0.189 (active)
- normalized growth (S. cerevisiae deletion strains, locus YLR039C, strain RIC1, active compounds read low): 0.241 (active)
- normalized growth (S. cerevisiae deletion strains, locus YLR058C, strain SHM2, active compounds read low): 0.365 (active)
- normalized growth (S. cerevisiae deletion strains, locus YLR102C, strain apc9, active compounds read low): 0.625 (active)
- normalized growth (S. cerevisiae deletion strains, locus YLR113W, strain HOG1, active compounds read low): 0.332 (active)
- normalized growth (S. cerevisiae deletion strains, locus YLR262C, strain YPT6, active compounds read low): 0.181 (active)
- normalized growth (S. cerevisiae deletion strains, locus YLR268W, strain sec22, active compounds read low): 0.211 (active)
- normalized growth (S. cerevisiae deletion strains, locus YLR330W, strain CHS5, active compounds read low): 0.356 (active)
- normalized growth (S. cerevisiae deletion strains, locus YLR342W, strain FKS1 (second series), active compounds read low): 0.289 (active)
- normalized growth (S. cerevisiae deletion strains, locus YLR371W, strain rom2, active compounds read low): 0.493 (active)
- normalized growth (S. cerevisiae deletion strains, locus YLR418C, strain cdc73, active compounds read low): 0.192 (active)
- normalized growth (S. cerevisiae deletion strains, locus YML016C, strain PPZ1, active compounds read low): 0.444 (active)
- normalized growth (S. cerevisiae deletion strains, locus YML032C, strain rad52, active compounds read low): 0.449 (active)
- normalized growth (S. cerevisiae deletion strains, locus YML124C, strain tub3, active compounds read low): 0.449 (active)
- normalized growth (S. cerevisiae deletion strains, locus YMR078C, strain ctf18, active compounds read low): 0.407 (active)
- normalized growth (S. cerevisiae deletion strains, locus YMR223W, strain ubp8, active compounds read low): 0.297 (active)
- normalized growth (S. cerevisiae deletion strains, locus YMR263W, strain SAP30, active compounds read low): 0.424 (active)
- normalized growth (S. cerevisiae deletion strains, locus YMR307W, strain GAS1, active compounds read low): 0.148 (active)
- normalized growth (S. cerevisiae deletion strains, locus YNL067W, strain RPL9B, active compounds read low): 0.234 (active)
- normalized growth (S. cerevisiae deletion strains, locus YNL128W, strain TEP1, active compounds read low): 0.272 (active)
- normalized growth (S. cerevisiae deletion strains, locus YNL153C, strain GIM3, active compounds read low): 0.439 (active)
- normalized growth (S. cerevisiae deletion strains, locus YNL183C, strain NPR1, active compounds read low): 0.228 (active)
- normalized growth (S. cerevisiae deletion strains, locus YNL233W, strain BNI4, active compounds read low): 0.242 (active)
- normalized growth (S. cerevisiae deletion strains, locus YNL250W, strain rad50, active compounds read low): 0.789 (active)
- normalized growth (S. cerevisiae deletion strains, locus YNL271C, strain bni1, active compounds read low): 0.623 (active)
- normalized growth (S. cerevisiae deletion strains, locus YNL298W, strain CLA4, active compounds read low): 0.459 (active)
- normalized growth (S. cerevisiae deletion strains, locus YNL307C, strain MCK1, active compounds read low): 0.114 (active)
- normalized growth (S. cerevisiae deletion strains, locus YNL322C, strain KRE1, active compounds read low): 0.337 (active)
- normalized growth (S. cerevisiae deletion strains, locus YNR052C, strain pop2, active compounds read low): 0.656 (active)
- normalized growth (S. cerevisiae deletion strains, locus YOL006C, strain TOP1, active compounds read low): 0.29 (active)
- normalized growth (S. cerevisiae deletion strains, locus YOL012C, strain htz1): 0.231
- normalized growth (S. cerevisiae deletion strains, locus YOL147C, strain pex11, active compounds read low): 0.362 (active)
- normalized growth (S. cerevisiae deletion strains, locus YOR061W, strain CKA2, active compounds read low): 0.432 (active)
- normalized growth (S. cerevisiae deletion strains, locus YOR069W, strain VPS5, active compounds read low): 0.501 (active)
- normalized growth (S. cerevisiae deletion strains, locus YOR136W, strain idh2, active compounds read low): 0.304 (active)
- normalized growth (S. cerevisiae deletion strains, locus YOR144C, strain elg1, active compounds read low): 0.652 (active)
- normalized growth (S. cerevisiae deletion strains, locus YOR184W, strain ser1, active compounds read low): 0.111 (active)
- normalized growth (S. cerevisiae deletion strains, locus YOR231W, strain MKK1, active compounds read low): 0.288 (active)
- normalized growth (S. cerevisiae deletion strains, locus YOR316C, strain cot1, active compounds read low): 0.636 (active)
- normalized growth (S. cerevisiae deletion strains, locus YPL055C, strain LGE1, active compounds read low): 0.176 (active)
- normalized growth (S. cerevisiae deletion strains, locus YPL241C, strain CIN2, active compounds read low): 0.289 (active)
- normalized growth (S. cerevisiae deletion strains, locus YPL256C, strain CLN2, active compounds read low): 0.345 (active)
- normalized growth (S. cerevisiae deletion strains, locus YPR119W, strain clb2, active compounds read low): 0.308 (active)
- normalized growth (S. cerevisiae deletion strains, locus YPR141C, strain kar3, active compounds read low): 0.935
- normalized growth (S. cerevisiae deletion strains, locus YPR163C, strain tif3, active compounds read low): 0.207 (active)
- normalized growth (S. cerevisiae deletion strains, locus YPR167C, strain met16, active compounds read low): 0.44 (active)
- normalized growth (S. cerevisiae deletion strains, strain wtn01, active compounds read low): 0.226 (active)
- normalized growth (S. cerevisiae strains, strain wild type, active compounds read low): 0.244 (active)
